Assay outcomes deposited in PubChem BioAssay by several laboratories.
rCAG binder = binds r(CAG) RNA repeats; r(CAG) RNA repeat, TO-PRO-1 dye displacement fluorescence; inhibition, % at 3 µM; actives 1.3% (n = 370,000); AID 651821;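 active = inhibition above the plate cutoff, the mean of all test compounds on that plate plus 3 SD, cut at about 35% in these data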;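 also: higher means more dye released from RNA so lower well fluorescence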
Granule exo inh = blocks lytic granule exocytosis. TALL-104 LAMP-1 surface exposure, flow cytometry; cells stimulated with thapsigargin and PMA. inhibition, % at 10 µM. actives 0.66% (n = 360,000). AID 651702;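 active = inhibition above about 55%, limit read from the data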
PG9 Ab binder = small molecules binding HIV-1 gp120 antibody PG9; TR-FRET gp120-PG9 antibody binding; inhibition, % at 6.7 µM; actives 0.43% (n = 360,000); in the data active = inhibition above about 8.5%
ABCB6 inh 2 = human ABCB6 transporter inhibition. K562-ABCB6 porphyrin accumulation, flow cytometry, 1 h; active compounds read low. Q9NP58. fluorescence ratio to DMSO, % at 10 µM. actives 0.19% (n = 360,000);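 active = fluorescence ratio to DMSO below 75%, the collection mean minus 3 SD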;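 also: signal is porphyrin accumulated inside mitochondria; lower ratio means ABCB6 inhibition with less porphyrin fluorescence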
Target sequence (Q9NP58 whole entry, looked up): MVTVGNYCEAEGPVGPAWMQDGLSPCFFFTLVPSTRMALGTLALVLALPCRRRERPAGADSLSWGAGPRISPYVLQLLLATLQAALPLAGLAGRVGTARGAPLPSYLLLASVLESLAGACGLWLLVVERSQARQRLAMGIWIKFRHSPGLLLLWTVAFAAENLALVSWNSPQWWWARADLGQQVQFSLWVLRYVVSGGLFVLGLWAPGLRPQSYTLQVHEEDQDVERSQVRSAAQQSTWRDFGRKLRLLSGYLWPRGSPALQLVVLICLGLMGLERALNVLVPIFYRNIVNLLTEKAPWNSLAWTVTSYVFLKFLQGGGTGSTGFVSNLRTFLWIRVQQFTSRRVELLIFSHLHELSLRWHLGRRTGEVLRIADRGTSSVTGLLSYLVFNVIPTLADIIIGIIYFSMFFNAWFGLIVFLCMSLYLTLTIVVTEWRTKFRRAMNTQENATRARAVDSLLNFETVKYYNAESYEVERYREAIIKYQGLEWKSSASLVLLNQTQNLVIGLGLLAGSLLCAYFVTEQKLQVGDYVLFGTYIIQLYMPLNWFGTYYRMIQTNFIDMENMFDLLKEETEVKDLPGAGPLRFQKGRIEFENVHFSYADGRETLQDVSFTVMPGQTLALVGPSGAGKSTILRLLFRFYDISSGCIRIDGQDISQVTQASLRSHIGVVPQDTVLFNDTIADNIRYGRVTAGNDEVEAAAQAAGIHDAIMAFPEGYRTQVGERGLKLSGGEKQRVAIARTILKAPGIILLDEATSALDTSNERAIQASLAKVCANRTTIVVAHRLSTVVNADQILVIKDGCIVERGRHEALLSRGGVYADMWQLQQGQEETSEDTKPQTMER
PG9 binder conf = confirmation of small molecules binding HIV-1 gp120 antibody PG9; shares compounds with PG9 Ab binder; inhibition, % at 6.7 µM; actives 90% (n = 1,500); TR-FRET PG9 antibody binding, biochemical; in the data active = inhibition above about 9%
PGV04 counter = PGV04 control antibody binding, counter-screen; shares compounds with PG9 Ab binder; TR-FRET PGV04 antibody-gp120 binding, biochemical; inhibition, % at 6.7 µM; actives 95% (n = 1,500); AID 651604; in the data active = inhibition above about 9.5%
PG9 binder DR = PG9 antibody binding, dose response; 95 tested, under 10 active; IC50, µM; AID 651848; TR-FRET PG9 antibody-gp120 binding inhibition; shares compounds with PG9 Ab binder; in the data active = IC50 below about 10 µM
PGV04 binding DR = PGV04 binding, dose response counter-screen; TR-FRET binding to control antibody PGV04; actives 20% (n = 95); IC50, µM; AID 651937; shares compounds with PG9 Ab binder
PG126 binding DR = counter-screen for PG9 binders: binding to control antibody PG126; shares compounds with PG9 Ab binder; TR-FRET binding to antibody PG126, counterscreen; IC50, µM; actives 20% (n = 95)
A number is an active result; - = inactive; ? = inconclusive; . = no result shown. Compounds with a hit are over-represented: about 2.5% of the library has one in this group of screens. Rule as the data show it, unless noted: active = IC50 below about 9 µM; inactive = the rest.

SMILES	rCAG binder	Granule exo inh	PG9 Ab binder	ABCB6 inh 2	PG9 binder conf	PGV04 counter	others
CC(=O)c1sc2nc(SCC(=O)NCCc3ccccc3)[nH]c(=O)c2c1C	-	-	36	-	37	42
COC(=O)c1ccc(COc2ccccc2/C=N/Nc2cccc(C(=O)O)c2)cc1	-	-	-	-	.	.
Cc1cc(C)c(C#N)c(SCC(=O)Nc2ccccc2C)n1	-	-	-	-	.	.
COc1ccc(C=O)cc1Cn1c(=O)n(CCC(=O)NCc2ccco2)c(=O)c2sccc21	-	-	14.1	-	-	17.2
O=C(COc1ccc(Br)cc1)N(Cc1ccco1)C1CCS(=O)(=O)C1 (configuration not stated)	-	-	-	-	.	.
Cc1cccc(C(=O)N[C@H](C(=O)Nc2ccc(S(=O)(=O)NC3=NCCCCC3)cc2)C(C)C)c1	-	-	-	-	.	.
O=C(Nc1nc2c(Br)cc(Br)cc2c(=O)s1)C1CCC1	-	-	10	-	18	20
CCOC(=O)CSc1nc2cc3c(cc2cc1C#N)OCO3	-	-	49	-	44	62
COC(=O)CSc1nc2cc3c(cc2cc1C#N)OCO3	-	-	15	-	33	71
CC(c1ccccc1)N1CC(C(=O)N2CCCC(C(N)=O)C2)CC1=O (configuration not stated)	-	-	-	-	.	.
CCOC(=O)C1(Cc2cccc(OC)c2)CCN(C/C=C/c2ccc(OC)cc2)CC1	-	-	-	?	.	.
O=C(Nc1ncccc1O)c1ccc(S(=O)(=O)Nc2ccccc2)cc1	-	-	-	-	.	.
CC(C)Cn1c(=O)c2c(nc3n2CC(C)CN3Cc2ccccc2)n(C)c1=O (configuration not stated)	-	-	-	-	.	.
COc1ccc(OC)c2c1sc(=NC(=O)c1cccc(N3C(=O)CCC3=O)c1)n2C	-	-	52	-	65	82
CCCc1nnc(NC(=S)Nc2ccccc2)s1	-	-	11.3	-	10.2	12.6
C/C(N)=C(/C#N)C(=O)CSc1nc2ccccc2c(=O)n1-c1ccc(C)c(Cl)c1	-	-	45	-	39	56
CCOC(=O)c1c(C)oc2c1cc(O)c1ccccc12	-	-	-	-	.	.
COc1cc(OC)cc(C(=O)OCC(=O)N(C)c2ccccc2)c1	-	-	-	-	.	.
CC(C)(CNc1ccc(C(F)(F)F)cc1[N+](=O)[O-])N1CCOCC1	-	-	-	-	.	.
COC(=O)c1cc2nc(-c3ccccc3)cc(C)n2n1	-	-	-	-	.	.
FC(F)(F)c1nc(=S)c2ccccc2[nH]1	-	-	17	-	11	9.9
Cc1ccc(S(=O)(=O)N2CCCCC2)cc1NC(=O)c1ccc(Cl)nc1	-	-	-	-	.	.
Cc1nc(SCCc2nc3ccccc3[nH]2)c2oc3ccccc3c2n1	-	-	29	-	11	13
CCC(C(=O)O)n1nc(-c2ccccc2)c2cc(Cl)ccc21 (configuration not stated)	-	-	-	-	.	.
COc1cc(/C(C)=N/N2CCN(c3ccccc3OC)CC2)ccc1O	-	-	-	-	.	.
SMILES	rCAG binder	Granule exo inh	PG9 Ab binder	ABCB6 inh 2	PG9 binder conf	PGV04 counter	others
Cc1ccc(S(=O)(=O)N2[C@@H](c3ccc(F)cc3)C(C(=O)O)=CC[C@H]2c2cccc(Cl)c2)cc1	-	-	-	-	.	.
Cc1ccccc1NC(=O)CSc1nnc(-c2ccccc2)n1-c1ccccc1	-	-	37	-	-	-
CC(C)CCNC(=O)c1ccc(Cl)c(NC(=O)c2ccccc2F)c1	-	.	-	.	.	.
NS(=O)(=O)c1ccc(CCNC(=O)c2cc(-c3ccccn3)nc3ccc(Br)cc23)cc1	-	-	17	-	31	63
CCN(c1ccc(C(=O)CN2C(=O)NC3(CCOc4ccccc43)C2=O)cc1)S(C)(=O)=O (configuration not stated)	-	-	9.8	-	33.6	32.4	PG9 binder DR=-;PGV04 binding DR=-;PG126 binding DR=-
Cc1cc2cc(CN3C(=O)c4ccccc4C3=O)ccc2n1C	-	-	31	-	39	63
CCOC(=O)CNC(=O)CSc1ncnc2c1cnn2-c1ccccc1	-	-	-	-	.	.
Cc1nc(SCC(=O)Nc2ccc(F)cc2)c2oc3ccccc3c2n1	-	-	45	-	78	85
S=c1nc(Cc2ccc(Cl)cc2)[nH]c2ccccc12	-	-	16	-	-	11
COc1cc(/C=N/Nc2ccccc2)ccc1OC(=O)c1cccs1	-	.	-	.	.	.
COc1ccc(/C=C/C(=O)Oc2cccc(/C=N/NC(=O)COc3c(C)cccc3C)c2)cc1	-	-	9.5	-	11	16
COc1cc(Cl)ccc1OC1(C)CCN(Cc2ccc(SC)cc2)C1 (configuration not stated)	-	-	-	-	.	.
O=c1[nH]c(C2CCN(S(=O)(=O)Cc3ccccc3)CC2)nc2c1nnn2Cc1cccc(Cl)c1	-	-	-	-	.	.
COc1cccc(C2C(C(=O)c3ccc(C)o3)=C(O)C(=O)N2c2cc(C)on2)c1 (configuration not stated)	-	-	8.7	-	17	22
CCOC(=O)c1nnc(-c2ccc(C)cc2)nc1Sc1ccc(Cl)cc1	-	-	-	-	.	.
CC(OC(=O)c1cc(Br)ccc1O)C(=O)NCc1ccc2c(c1)OCO2 (configuration not stated)	-	-	20	-	33	69
OCC1(Cc2ccccc2Cl)CCN(C/C=C/c2ccccc2)CC1	-	-	-	-	.	.
NC(CO)(CO)COCc1ccccc1	-	-	-	-	.	.
COc1ccc(Cl)cc1NC(=O)c1[nH]c(C)c(C(C)=O)c1C	-	-	27.0	-	28.4	31.4
Cc1ccc(C)c2sc(NC(=O)C3CC3)nc12	-	-	-	-	.	.
C[C@]12c3[nH]c4ccccc4c3CCN1C(=O)C(CC(=O)NCCCn1ccnc1)C[C@@H]2C(=O)N1CCOCC1 (some centres not stated)	-	-	15	-	-	9.3
Cc1ccc(-c2cc(C(=O)N(C)Cc3cnn(C)c3C)c3cc(Br)ccc3n2)cc1	-	-	21.0	-	24.6	30.2
CCCC(=O)Nc1ccc(C(=O)Nc2ccc([N+](=O)[O-])cc2OC)cc1	-	-	10	-	9.5	17
CCc1cccc(NC(=O)Cn2c(=O)c3cccn3c3ccccc32)c1	-	-	26	-	28	36
CC(=O)Nc1ccc(/C=C/c2ccc3c([N+](=O)[O-])cccc3n2)cc1	-	-	-	-	.	.
COc1cccc2cc(C(=O)C3=C(O)C(=O)N(CCN4CCOCC4)C3c3ccc(C(C)(C)C)cc3)oc12 (configuration not stated)	-	-	-	-	.	.
CC(C)(C)C(=O)Cn1c(=O)n(-c2ccc(F)cc2F)c(=O)c2sccc21	-	-	12	-	-	-
